Compound activity from PubChem BioAssay.
JMJD2E inh = blocks human JMJD2E demethylase activity. B2RXH2. JMJD2E catalytic domain, FDH-coupled NADH fluorescence (FDH is formaldehyde dehydrogenase). Potency, µM (titrated, usually from 57.1 µM), for inactives: at the highest dose activity change, negative = inhibition, hits mostly inhibitors. hit rate 1.6% among 230,000. AID 2147; active means well fitted inhibition curve with a large enough effect, not every such curve was filed as active; inconclusive means small, poorly fitted or top-dose-only effect, or another doubt; inactive means no such curve, though single readings can be large or run the other way;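 further: potency means the concentration at half of the fitted maximal effect; 0% = wells with enzyme and -100% = buffer wells without enzyme; nearly all actives have a fitted effect of over 50% in size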
Target sequence (B2RXH2 1-337 limits assumed): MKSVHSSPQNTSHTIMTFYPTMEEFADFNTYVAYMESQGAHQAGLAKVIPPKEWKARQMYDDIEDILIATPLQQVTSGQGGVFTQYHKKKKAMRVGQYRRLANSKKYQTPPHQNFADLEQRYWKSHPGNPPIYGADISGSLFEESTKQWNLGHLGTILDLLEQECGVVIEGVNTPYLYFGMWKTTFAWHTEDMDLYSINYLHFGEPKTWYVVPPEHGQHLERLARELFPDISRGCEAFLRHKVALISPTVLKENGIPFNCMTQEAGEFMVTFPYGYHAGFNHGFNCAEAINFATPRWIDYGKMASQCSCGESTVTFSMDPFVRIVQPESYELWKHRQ
Tau fibril FP = blocks human tau fibril formation measured by polarization; AID 1468; Potency, µM (titrated, usually from 57.7 µM), inactives show top-dose activity, negative = inhibition, usual class: inhibitors; K18 P301L tau heparin fibrillization, Alexa594 FP, 6 h; hit rate 0.39% among 280,000; further: potency means the concentration at half of the fitted maximal effect; nearly all actives have a fitted effect of over 55% in size
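Recombinant K18 P301L […], labeled with Alexa 594 at 0.24 uM over 15 uM unlabeled; heparin inducer 20 uM final; 37 C, 6 hr; FP endpoint.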
Tau fluor cs = counter-screen for tau fibril formation inhibitors | Potency, µM (titrated, usually from 57.7 µM), without a hit: at the highest dose activity change, negative = decrease | tau K18 P301L Alexa594 fluorescence, heparin fibrillization | hit rate 0.93% among 280,000; further: potency means the concentration at half of the fitted maximal effect; nearly all actives have a fitted effect of over 55% in size
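Human K18 P301L tau (15 uM unlabeled plus 0.24 uM Alexa 594-labeled, final) in 100 mM sodium acetate pH 7 was mixed with compound and 20 uM heparin and incubated 6 hr at 37 C.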
Tau ThT inhib = blocks human tau fibril formation measured by thioflavin T; P10636; hit rate 2.1% among 270,000; Potency, µM (titrated, usually from 57.4 µM), for inactives: top-dose activity, negative = inhibition, usual class: inhibitors; recombinant tau K18 P301L (four-repeat tau fragment), heparin-induced fibrillization, ThT fluorescence; further: potency means the concentration at half of the fitted maximal effect; nearly all actives have a fitted effect of over 55% in size
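Aggregation was driven by heparin (20 uM final) acting on recombinant tau […] bearing P301L in 100 mM sodium acetate pH 7; fibrils were detected with Thioflavin T.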
NPSR antagonist = blocks cAMP signaling of the human neuropeptide S receptor. Q6W5P4. CHO-NPSR cells, cAMP TR-FRET, antagonist mode. Potency, µM (titrated, usually from 38.3 µM), inactives show at the highest dose activity change, negative = inhibition, hits mostly inhibitors. hit rate 1% among 220,000. AID 1461; further: potency means the concentration at half of the fitted maximal effect; nearly all actives have a fitted effect of over 50% in size
Target sequence (Q6W5P4 whole entry, looked up): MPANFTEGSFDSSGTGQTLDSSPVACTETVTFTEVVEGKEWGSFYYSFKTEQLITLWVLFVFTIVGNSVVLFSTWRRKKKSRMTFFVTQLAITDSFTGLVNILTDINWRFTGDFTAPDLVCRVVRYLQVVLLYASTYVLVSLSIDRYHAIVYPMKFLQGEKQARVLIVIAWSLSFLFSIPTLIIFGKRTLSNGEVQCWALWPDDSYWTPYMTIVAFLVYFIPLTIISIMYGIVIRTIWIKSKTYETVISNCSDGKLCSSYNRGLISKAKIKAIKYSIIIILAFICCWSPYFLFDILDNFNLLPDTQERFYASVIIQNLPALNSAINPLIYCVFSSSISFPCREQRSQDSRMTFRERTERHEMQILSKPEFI
PNC assembly inh = inhibitors of perinucleolar compartment assembly; PC3M PTB-GFP, PNC prevalence imaging, 16 h; hits give low values; activity change (PNC), negative = inhibition, % at 10 µM; AID 2417; hit rate 3.1% among 140,000;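 active means readout at or below -70, meaning at least 70% loss of cells showing the perinucleolar compartment, a nuclear body marking cancer cells; inconclusive means readout between -30 and a set limit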;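 further: plate controls were DMSO wells for no effect and camptothecin positive control wells for full effect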
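Read-out is percentage of cells bearing a perinucleolar compartment, from automated 20x imaging of fixed, Hoechst-stained PC3M PTB-GFP cells. Cells were seeded 4 h, then exposed 16 h to compound (23 nl of library stock) in duplicate plates.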
* = called active by the depositor; u = inconclusive; x = not tested or not shown; [ ] = dose if it differs, or a comment. Hits are enriched below; roughly 5.1% of the tested compounds scored in any of these assays. Unless noted, the call rests on the fitted dose curve; in most records, active means well fitted curve in the direction sought with a large enough effect; inconclusive means small, poorly fitted or top-dose-only effect, or another doubt; inactive means no such curve, though single readings can be large; an effect the other way counts as inactive or inconclusive. Unless noted, on the % scale 0 is the no-effect control and ±100 the full control effect.

SMILES	JMJD2E inh	Tau fibril FP	Tau fluor cs	Tau ThT inhib	NPSR antagonist	PNC assembly inh
COc1ccc2nc(-c3cccc(N)c3)[nH]c2c1	3%	-2%	2%	9%	-5%[46.1 µM]	-19
O=C(c1cccs1)N1CCCc2cc(NS(=O)(=O)c3ccc(F)cc3)ccc21	x	-8%	-9%	10%	x	x
CC(=O)N1CC[C@@H]2CC(=O)CC[C@@H]21	x	-2%[126 µM]	-10%[126 µM]	-7%[126 µM]	x	x
Cc1ccccc1NC(=O)c1ccc(CN(c2ccccc2)S(=O)(=O)c2ccccc2)cc1	215%	-6%	-21%	-1%	-10%	-134*
CN(C)c1ccc(/C=N/NC(=O)c2ccc3nc[nH]c3c2)cc1	u	-12%	u	4.5µM*	38%	x
COc1ccc(NC(=O)c2nnn(Cc3nc(-c4cc(Br)ccc4OC)oc3C)c2C)cc1	x	-5%	-13%	16%	x	x
CCN(CC)CCCNc1ncnc2c1cnn2-c1ccc(C)c(C)c1	x	-1%	-8%	-1%	x	x
Cc1ccc(CN(Cc2cc3cc4c(cc3[nH]c2=O)OCCO4)Cc2nnnn2Cc2ccco2)cc1	u	u	-29%	35µM*	-6%[46.1 µM]	-4
COC(=O)NC(c1ccc2c(c1)OCO2)C(C(=O)OC)C(=O)OC (centres undefined)	7%	-9%	-12%	-2%	x	x
Cc1cccc(/C=N\NC(=O)c2ccc(Cl)cc2)c1O	16µM*	-3%	-17%	-9%	-9%	x
CCCn1c(SCC(=O)N2CCc3ccccc32)nnc1-c1ccco1	-3%	3%	-2%	-9%	-29%[46.1 µM]	-12
Cc1nn(C)c(C)c1S(=O)(=O)N(CC(=O)NCCc1ccccc1)c1ccc(C(C)C)cc1	x	-11%	6%	10%	x	x
C=CCn1c(O)c(N=NC(=O)CNC(=O)/C=C/c2ccco2)c2ccccc21	-4%	-5%	-11%	20µM*	-13%[46.1 µM]	-1
Cc1ccccc1-c1noc(-c2ccccc2OCC(=O)Nc2ccccc2[N+](=O)[O-])n1	x	7%	u	-12%	x	x
Cc1nc2ccccc2n1/C(=N/S(=O)(=O)c1ccc(Br)cc1)c1ccccc1	-2%	1%	1%	0%	6%[46.1 µM]	-100*
O=C(Nn1c(O)c(C=C2N=c3ccccc3=N2)sc1=S)c1ccc(Cl)cc1	-30%	u	7.9µM*[quencher]	11µM*	-22%[46.1 µM]	26
CN(/N=C/c1ccccc1Cl)c1ncc(Cl)cc1C(F)(F)F	-11%	0%	-13%	-14%	5%	x
CCOC(=O)c1cnc(SCCc2ccccc2)nc1N	0%	-6%	-22%	u	-23%[46.1 µM]	61
O=C(CCl)Nc1ccc(N=Nc2ccccc2)cc1	u	-15%	u	5µM*	-48%	-122*
N#CC1=C2SCN(c3ccccc3)CN2C(=O)CC1c1cccs1 (centres undefined)	16µM*	u	-19%	25µM*	-16%[46.1 µM]	-3
COc1cc(NC(=O)CN(c2ccc(C)cc2)S(=O)(=O)c2cccc3nonc23)cc(OC)c1	x	2%	u	-6%	x	x
COc1cc(OC)c(N(C)C(=O)c2c(C)oc3ncnc(N4CCCCC4)c23)cc1Cl	x	-13%	-11%	-6%	x	x
Cn1c(=O)[nH]c(Nc2ccc(F)cc2)c([N+](=O)[O-])c1=O	-29%	7%	6%	-4%	7%	-109*
O=C(CSc1nnc(-c2ccncc2)n1Cc1ccco1)Nc1nccs1	8%	-8%	-1%	-1%	0%[46.1 µM]	-100*
Cc1cc(=O)[nH]c(=S)n1-c1ccccc1	-1%	2%	1%	8%	9%[46.1 µM]	-122*
SMILES	JMJD2E inh	Tau fibril FP	Tau fluor cs	Tau ThT inhib	NPSR antagonist	PNC assembly inh
Cc1ccc2c(c1)/C(=N/N1C(=O)c3ccccc3C1=O)C(=O)N2	14%	-3%	-5%	u	2%	-25
O=C1c2ccccc2C(=O)C1c1nccc2ccccc12	0%	-8%	-18%	1.4µM*	-14%[46.1 µM]	27
CCOc1ccc(C(=O)NC2CCN(S(C)(=O)=O)CC2)cc1	8%	8%	0%	-7%	0%[46.1 µM]	-87*
COc1ccccc1CC(=O)Nc1ccc2nc(Nc3cccc(C(F)(F)F)c3)cc(C)c2c1	x	-7%	6.3µM*[quencher]	-13%	x	x
COC(=O)CSc1nnc(CNc2ccc(F)cc2)o1	2%	9%	-7%	-10%	-12%[46.1 µM]	9
CCCC(c1nnnn1CS(=O)(=O)c1ccc(C)cc1)N1CCN(c2ccccc2)CC1 (centres undefined)	-3%	6%	-21%	-12%	-23%[46.1 µM]	u
CCOC(=O)c1c(NC(=O)c2ccc(S(=O)(=O)N(CCOC)CCOC)cc2)sc2c1CC(C)(C)NC2(C)C	x	6%	-8%	0%	x	x
COc1cccc(/C=C2/SC(=S)N(CC(=O)Nc3nnc(C)s3)C2=O)c1	7%	u	u	1.3µM*	-13%	68
N#C/C(=C\c1c[nH]c2ccccc12)c1nnc2n1CCCCC2	2%	1%	-3%	-13%	u	2
O=C(Nc1cc(F)ccc1F)N1CCC(CN2CCOCC2)CC1	x	0%	3%	4%	x	x
Cc1ccc(-n2c(SCC(=O)Nc3cccc(Cl)c3)nc3n[nH]c(C)c3c2=N)cc1	x	-14%	-15%	8%	x	x
CC(=O)c1ccc(NC(=S)Nc2ccn(Cc3ccc(Br)cc3)n2)cc1	-2%	u	10µM*[quencher]	10%	-22%	x
O=C1C2=C(NC(=S)NC2c2ccc(Cl)cc2)NC(c2ccc(Cl)cc2)N1c1ccc(Cl)cc1 (centres undefined)	-20%	u	u	32µM*	u	59
Cc1ccc2[nH]c(=S)cc(C)c2c1	7.1µM*	-2%	0%	u	26%[46.1 µM]	7
ClC(Cl)(c1nnnn1-c1ccccc1)c1nnnn1-c1ccccc1	-5%	32µM*	-14%	11µM*	-3%	u
COc1ccc(-c2cc(C(F)(F)F)c(C#N)c(SCC(=O)Nc3ccc(F)cc3)n2)cc1	x	-21%	3%	6%	x	x
CN(C)C(=O)c1ccc(-c2nc(Nc3ccc(F)cc3)c3ccccc3n2)cc1	u	u	u	-11%	x	x
CN(C)c1ccc(/C=N/NC(=O)c2cccc(C(=O)N/N=C/c3ccc(N(C)C)cc3)n2)cc1	0%	11%	-3%	-16%	-6%	x
CCCCC/C=C\C/C=C\C[C@H](O)/C=C/C=C\CCCC(=O)O	3%	-1%	2%	2%	x	x
Cc1cc(C)cc(Oc2ccccc2/C=C\C(=O)O)c1	10%	3%	0%	-9%	-15%[46.1 µM]	-86*
CCCCn1c(-c2cc(Cl)ccc2OC)n[nH]c1=S	u	8%	1%	2%	-14%[46.1 µM]	47
CCOc1ccc(CNc2ccc(N3CCCC3)cc2)cc1	16µM*	u	u	7.1µM*	-27%[46.1 µM]	14
Cc1cnc(C(=O)Nc2ccc(N3CCOCC3)cc2)cn1	3%	1%	-7%	u	-5%[46.1 µM]	-100*
